Several values for one entry are separate records, joined by “and”; a condition that tells them apart may be missing. Identical values can stand only once. About 1,500 (0.58%) of roughly 260,000 compounds were called active. About 5% were inconclusive and are not listed.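 How the source made its calls: active means inhibition above a set limit at one or more doses, reproduced on every date tested; inconclusive means results disagree between test dates, or hit never tested in dose response; inactive means the rest.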 Only a sample is shown. Results with a measured potency or affinity are listed apart.
The compounds below were run against Virion infectivity factor (Human immunodeficiency virus type 1 group M subtype B (isolate BH10)) + Virion infectivity factor (Human immunodeficiency virus type 1 group M subtype B (isolate BRU/LAI)) + Virion infectivity factor (Human immunodeficiency virus type 1 group M subtype B (isolate PCV12)) + Virion infectivity factor (Human immunodeficiency virus type 1 group M subtype B (isolate HXB2)) + DNA dC->dU-editing enzyme APOBEC-3G (Homo sapiens) (UniProt P69720+P69721+P69722+P69723+Q9HC16) (assay: inhibitors of Vif binding to APOBEC3G peptide, primary screen, biochemical, TR-FRET, GST-Vif 1-94, biotin-A3G peptide, dose response retest (AID 1117319;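 further: Vif residues 1-94 fused to GST binding biotinylated APOBEC3G peptide 110-148; 0% = full assay without inhibitor and 100% = GST in place of GST-Vif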)). Settings: active compounds read high.

inhibition, inactive:
CC1=C(C(=O)Nc2ccc(C)cc2)C(c2ccc(N(C)C)cc2)NC(=O)N1 (stereo unspecified) -2.24% and 24.2%
CC1=C(C(=O)Nc2ccccc2)C(c2ccc(N(C)C)cc2)NC(=O)N1 (stereo unspecified) 8.56%
O=C(NC(C(=O)N/N=C/c1cccc2ccccc12)c1n[nH]c(=O)c2ccccc12)c1ccccc1 (stereo unspecified) 4.11%
O=[N+]([O-])c1ccc(NN=Cc2ccccc2O)nc1 7.07%
O=C(O)Cc1c(O)ccc2ccccc12 3.01%
O=C(O)Cc1ccccc1C(=O)O 0.17%
O=C(N/N=C1\CCCc2ccccc21)c1cccc([N+](=O)[O-])c1 3.37%
COC(=O)CCN(C(=O)c1ccc(N2CCCCC2)c([N+](=O)[O-])c1)c1ccccn1 -7.46%
COc1ccc(C(=O)NNC(=O)c2ccc(C)cc2)cc1S(=O)(=O)N1CCCC1 -1.1%
CCCCCC(=O)N1C[C@H](n2cc(C3CC3)nn2)[C@@H](O)C[C@@H]1c1ccc(C)cc1 -2.78%
COc1ccc(C(=O)n2nc(-c3ccccc3)nc2N)cc1OC -0.61% and -0.84%
COc1ccccc1C(=O)n1nc(-c2ccc(Cl)cc2)nc1N 20.4%
Cc1occc1C(=O)N(C)CC1CCCN(CCc2ccccc2F)C1 (stereo unspecified) 7.6%
O/N=C1\CCCC\C1=C/c1ccccc1 5.14%
O=C1C(=Cc2ccco2)CCC1=Cc1ccco1 -4.11%
NC(=N\N=Cc1ccco1)/C(N)=N/N=Cc1ccco1 27.4%
COc1ccc2c(c1)CC/C(=C/c1ccco1)C2=O 26.2%
O=C1/C(=C\c2ccccc2)CCC/C1=C/c1ccccc1 -1.78%
O=C1/C(=C/c2ccco2)CCC1C1CCCC1 (stereo unspecified) 25.4%
Cc1ccccc1C(=O)NC1CCS(=O)(=O)C1 (stereo unspecified) -1.4%
CCc1ccc(CN(C)Cc2nc(Cc3ccc(OC)c(OC)c3)no2)nc1 -3.31%
COc1ccc(OC)c(NC(=O)CCN2CCN(c3ccccc3F)CC2)c1 25.7%
Nc1nc(CN2CCCCCC2)nc(Nc2ccc(F)cc2)n1 -3.7%
O=C(CCNS(=O)(=O)c1ccc(Br)cc1)NCCc1ccccc1 -1.9%
Cc1ccc(S(=O)(=O)CCC(=O)NC2CCCCC2)cc1 3.12%
COc1ccc(S(=O)(=O)CCC(=O)NCCc2ccc(S(N)(=O)=O)cc2)cc1 12.3%
Cc1ccc(S(=O)(=O)CCC(=O)NCCc2ccccc2)cc1 1.3%
COc1ccc(S(=O)(=O)CCC(=O)NC2CCCCC2)cc1 23.2%
Cc1ccc(CCNC(=O)CCS(=O)(=O)c2ccc(Br)cc2)cc1 28.3%
CC(NS(=O)(=O)c1ccccc1)C(=O)Nc1ccc2c(c1)OCCO2 (stereo unspecified) 0.08%
CC(=O)NCCn1c(SCc2ccccc2F)nc2ccccc2c1=O -4.55%
O=C(CSc1nc2sc3c(c2c(=O)[nH]1)CCC3)NCCO -6.15%
O=C(Cc1ccccc1)Nc1ccccc1C(=O)Nc1ccccc1 9.21%
O=C(CC12CC3CC(CC(C3)C1)C2)NCc1ccccc1 0.11%
O=C1Nc2ccccc2N2CCCC12 (stereo unspecified) -3.06%
FC(F)(F)c1ccc2c(c1)NCC1CCCN21 (stereo unspecified) 32.5%
COc1ccc(CNC(=O)C(C)N(C)Cc2cccc(F)c2)cc1 (stereo unspecified) -5.46%
CCNc1ccc(C(=O)NN=C2CCCC2)cc1[N+](=O)[O-] 4.6%
Cc1ccc(C)c(NC(=O)CSc2nc3[nH]ncc3c(=O)[nH]2)c1 8.18%
COc1cc(OC)c(-c2noc(C(=O)OC(C)(C)C)c2C(=O)OC(C)(C)C)c(OC)c1 -1.31%
COc1cccc(N2C(=O)/C(=C\c3cccs3)NC2=S)c1 7.97%
COc1cccc(/C=C2/C(=O)NN(c3ccccc3)C2=O)c1 0.84%
COc1ccccc1NC(=O)C(=O)N/N=C/c1ccc([N+](=O)[O-])s1 -6.16%
O=C1N/C(=C/c2ccc(Br)s2)C(=O)N1c1ccccc1 -0.93%
O=C(/C=C/c1ccc([N+](=O)[O-])s1)N1CCN(c2ccccc2)CC1 2.14%
COc1ccccc1N1C(=O)S/C(=C\c2ccc(C)s2)C1=O -7.12%
O=C1NC(=S)N/C1=C/c1cc2c(cc1[N+](=O)[O-])OCO2 -9.06%
Cc1ccc(N2NC(=O)/C(=C\c3cc4c(cc3[N+](=O)[O-])OCO4)C2=O)cc1C 27.7%
CCOC(=O)C1=C(CC)Nc2ccccc2N=C1NC(=O)c1ccc(S(=O)(=O)N2CCOCC2)cc1 -4.07%
O=c1nc2n(c3ccc([N+](=O)[O-])cc13)CCCCC2 -7.12%
CCOC(=O)N1CCC(NC(=O)c2cc(S(=O)(=O)N3CCc4ccccc43)cn2C)CC1 -4.57%
CCOC(=O)C1=C(C)N(C[C@@H]2CC[C@@H](Cc3ccc(-c4ccccc4)cc3)O2)C(=O)NC1c1ccc(SCc2ccco2)c([N+](=O)[O-])c1 (stereo partly specified) 30.7%
Cc1nc2c(s1)sc1ccccc12 -4.72%
C=CC(=O)NC(C)(C)CCN1CCOCC1 0.07%
CCc1cccc(C)c1NC(=O)CO/N=C(\N)CC(=O)NC1CCCCC1 -0.04%
O=C1C=CC(=Nc2ccc3c(c2)C(=O)c2ccccc2-3)O1 -2.81%
O=[N+]([O-])c1ccccc1C=NNc1ccccc1 -8.57%
COc1ccc(CC(NC(C)=O)C(=O)NC2CCN(S(=O)(=O)c3ccccc3)CC2)c(OC)c1 (stereo unspecified) 3.28%
O=C(COC(=O)C12CC3CC(CC(Br)(C3)C1)C2)N1CCOCC1 4.7%
Cc1cc(=O)oc2cc(OCC(=O)N3CCCc4ccccc43)ccc12 -3.74%
COCCCNc1nc2nonc2nc1N1CCC(C(C)N2CCOCC2)CC1 (stereo unspecified) -10.9%
CN1CCN(C(=O)c2ccc3nc(-c4ccccc4)c(-c4ccccc4)nc3c2)CC1 5.63%
O=C(c1ccco1)N1CCN(c2ncccn2)CC1 5.99%
O=C(c1cccc(C(=O)N2CCN(c3ncccn3)CC2)c1)N1CCN(c2ncccn2)CC1 17.4%
CCN1CCN(C(=O)c2ccc3nc(-c4ccccc4)c(-c4ccccc4)nc3c2)CC1 -0.29%
O=C(COc1ccccc1)NC(Cc1c[nH]c2ccccc12)C(=O)O (stereo unspecified) 7.79%
c1ccc(-c2noc(CCC3CCCC3)n2)cc1 -1.6%
Cc1c(C(=O)N2CCCCCC2)oc2ccccc12 30.7%
Cc1cc(C)nc(NN=CC2=C(N3CCOCC3)/C(=C/c3ccc(Cl)cc3)CC2)n1 17.2%
Cc1cc(C)nc(N/N=C/c2ccc(Cl)cc2)n1 -3.39%
COC(CNC(=O)c1ccc(CS(=O)(=O)c2c(Cl)cccc2Cl)o1)OC -0.54%
CN(C)CCNC(=O)c1ccc(CS(=O)(=O)c2c(Cl)cccc2Cl)o1 3.4%
CC(=O)c1cccc(NC(=O)N2CCCC2C(=O)NC2CCCCC2)c1 (stereo unspecified) -4.16%
CCOc1ccc2nc(NC(=O)CSc3nc4c(c(=O)n(C)c(=O)n4C)n3C(C)C)sc2c1 18.8%
O=C(c1cccc(C(=O)N2CCN(c3ccccc3F)CC2)c1)N1CCN(c2ccccc2F)CC1 -8.59%
CCC(=O)c1ccc(N2CCN(C(=O)c3cccc(F)c3)CC2)c(F)c1 -9.86%
CCOC(=O)C1CCN(CC(O)COCc2ccc(Cl)cc2)CC1 (stereo unspecified) 8.82%
O=S(=O)(/C=C/c1ccccc1)N1CCN(c2cccc(Cl)c2)CC1 -3.95%
CS(=O)(=O)c1ccc2nc(NC(=O)c3ccco3)sc2c1 8.25%
O=C(Nc1nnc(-c2ccco2)s1)C1CC1 12.1%
O=C(Nc1nnc(-c2ccco2)s1)C1CCCCC1 22.7%
COc1ccc(C(=O)Nc2nnc(-c3ccco3)s2)cc1 -3.84%
Cc1ccc(C(=O)Nc2nc(-c3ccco3)c(-c3ccco3)s2)o1 23.7%
O=C(NC(=S)Nc1nc2ccc(F)cc2s1)c1ccco1 9.98%
O=C(Nc1ccc(F)cc1F)c1cc(-c2ccco2)on1 5.56%
O=C(Nc1nc(-c2cccs2)c(-c2ccccc2)s1)c1ccco1 2.82%
COc1ccc(CNC(=O)N[C@@H](CC(C)C)C(=O)O)cc1OC -2.37%
CCCc1cc(=O)[nH]c(SCC(=O)NCC2COc3ccccc3O2)n1 (stereo unspecified) -7.96%
COc1cnc(-c2ccccn2)[nH]c1=O 2.61%
O=C(Cn1nnc(-c2ccccc2F)n1)NCc1ccco1 10.4%
COc1ccc(CCNS(=O)(=O)c2ccc(OC)cc2)cc1 -5.66%
Cc1[nH]c2ccc(Br)cc2c(=O)c1CN1CCCCCC1 -12.9%
CC1CCCN(S(=O)(=O)Cc2ccc(Cl)cc2)C1 (stereo unspecified) 4.49%
COc1ccc(COc2ccsc2C(=O)Nc2ccc(Cl)cc2)cc1 -8.53%
[O-][n+]1cccc2cccc(O)c21 -10.3%
Cc1ccc2cccc(O)c2[n+]1[O-] 18.8%

Reference: PubChem BioAssay AID1117319 (Southern Research Institute, 2015)
